# FBW7 act: human FBW7 E3 ligase activation, primary screen. normalized activity (activation), % at 26.1 µM. actives 0.13% (n = 650,000). AID 1259310. Q969H0. AlphaScreen FBW7–phospho-cyclin E peptide binding, activator screen; in the data active means normalized activity above about 1.9%;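 further: purified mutant Fbw7 with reduced substrate affinity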
# MITF primary: blocks human microphthalmia-associated transcription factor. O75030. AlphaScreen MITF homodimerization, bead proximity signal. inhibition, % at 2.6 µM. actives 0.91% (n = 650,000); in the data active means inhibition above about 50%;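 further: 0% = vehicle wells with protein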
# GPR151 ag: human GPR151 activation. Q8TDV0. PathHunter beta-arrestin GPR151 cells, luminescence. activation, % at 11.2 µM. actives 1% (n = 650,000); in the data active means activation above about 4.9%;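 further: 0% = median of compound wells and 100% = cells with positive control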
# Target sequence (Q8TDV0 whole entry, looked up): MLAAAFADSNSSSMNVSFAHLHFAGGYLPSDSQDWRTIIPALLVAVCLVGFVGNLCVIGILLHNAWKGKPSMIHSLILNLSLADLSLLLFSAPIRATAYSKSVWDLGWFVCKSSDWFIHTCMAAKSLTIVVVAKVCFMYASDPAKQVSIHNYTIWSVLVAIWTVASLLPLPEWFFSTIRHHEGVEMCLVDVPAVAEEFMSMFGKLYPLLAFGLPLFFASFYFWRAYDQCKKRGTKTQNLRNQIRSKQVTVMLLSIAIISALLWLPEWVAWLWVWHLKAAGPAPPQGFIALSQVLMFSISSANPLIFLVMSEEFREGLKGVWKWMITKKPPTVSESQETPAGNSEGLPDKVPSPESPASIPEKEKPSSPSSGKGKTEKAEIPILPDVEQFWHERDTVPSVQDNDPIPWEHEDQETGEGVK
# TEAD-YAP block: TEAD-YAP interaction inhibition; inhibition, % at 9.12 µM; actives 1.4% (n = 640,000); HEK-TIYL cells, TEAD-Gal4/YAP UAS-luciferase luminescence; in the data active means inhibition above about 32%;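 further: 0% = median of test compound wells and 100% = reference inhibitor wells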
# Numbers without * were called inactive. Sampled rows, rich in hits. Any-hit rate of the full collection: about 3.4%.
SMILES,FBW7 act,MITF primary,GPR151 ag,TEAD-YAP block
CCc1cccc(C)c1NC(=S)N(CCN1CCCCCC1)Cc1ccco1,3.2*,7,-2,7
Oc1c(CN2CCCCC2)cc(Br)c2cccnc12,-1,98*,0,58*
CC(C)(C)c1cc(Sc2nnc(-c3ccc(C(=O)N4CCOCC4)cc3)c3ccccc23)cc(C(C)(C)C)c1O,0,-5,-1,-4
O=C1CCc2cc(S(=O)(=O)NC(Cc3ccccc3)C(=O)N3CCCCC3)ccc2N1 (stereo not drawn),0,-4,0,6
Cc1cc(/C=C2\C(=O)NC(=S)N(c3ccc(F)cc3)C2=O)c(C)n1-c1cccnc1,0,110*,-2,0
CCOC(=O)C1=C(C)NC2=C(C(=O)CC(c3cccs3)C2)C1c1ccsc1 (stereo not drawn),0,8,0,55*
O=C(O[C@@H]1Cc2c(O)cc(O)cc2O[C@@H]1c1cc(O)c(O)c(O)c1)c1cc(O)c(O)c(O)c1,0,77*,-1,2
CN1CCCC(OC(=O)c2cc(Cl)ccc2Cl)C1 (stereo not drawn),0,-6,0,-6
c1ccc(-n2cnc3c(NCc4nc5ccccc5[nH]4)nc(Nc4ccncn4)nc32)cc1,0,8,-1,35*
Cc1ccc2sc(NNC(=O)c3ccc(F)cc3)nc2c1C,0,3,-1,-20
COc1cc(-c2cnc3ccc(NCC4CC4)nn23)ccc1O,0,-2,-1,-4
Cc1ccc(Cl)c(OCC(=O)Nc2nccs2)c1,0,10,0,56*
Cc1ccc(C(=O)Nc2ncc(C)s2)c(C)c1,0,6,-4,80*
Cc1[nH]c(-c2ccc(F)cc2)cc1C(=O)N1CCCC1,0,2,5,-6
CC1CCc2nc(/C(C#N)=C\c3ccco3)sc2C1 (stereo not drawn),0,-2,-1,70*
O=C1/C(=C\N(C(=O)c2ccccc2)c2ccccc2)Sc2ccccc21,0,-1,-3,3
CCOC(=O)N1CCC(n2c(SCc3cccc([N+](=O)[O-])c3)nc3ccsc3c2=O)CC1,0,1,0,-4
Fc1cnc(Nc2ccc(Cn3ccnc3)cc2)nc1-c1cc(N2CCOCC2)cc(C(F)(F)F)c1,0,-284,2,40*
c1cc(Nc2ccc(N3CCOCC3)cc2)nc(NCc2ccc3c(c2)OCO3)n1,0,6,1,38*
O=C(CSc1nc2ccsc2c(=O)n1-c1ccccc1)Nc1ccccc1Cl,0,2,1,7
O=C(c1cccc(Cl)c1)N1c2ccccc2CCc2ccccc21,0,1,1,4
O=C1CCCN1CCCNc1nc(Nc2ccncn2)nc2c1ncn2-c1ccccc1,0,5,-2,38*
O=C(/C=C/c1ccccc1)Nc1cc(C(=O)N2CCN(Cc3ccccc3)CC2)ccc1N1CC2CC(C1)c1cccc(=O)n1C2 (stereo not drawn),0,12,2,-1
Cn1c(=O)oc2cc(NC(=O)c3cccc(-n4cc(NC(=O)Cc5ccccc5)cn4)c3)ccc21,0,7,-1,-1
O=C(c1cc(-c2ccc3c(c2)OCO3)on1)N1CCCC1,0,-14,-2,41*
SMILES,FBW7 act,MITF primary,GPR151 ag,TEAD-YAP block
COc1cccc(C2=CC(c3cc(OC)c(OC)c(OC)c3)n3nnnc3N2)c1 (stereo not drawn),0,7,-1,57*
CCCNc1nc(-c2cccs2)nc2c1ncn2-c1ccsc1,0,4,-1,14
Cc1ccc(C(=O)OCC(=O)C(C)(C)C)cc1S(=O)(=O)N1CCOCC1,0,3,0,-11
CCn1c2ccccc2c2cc(CN3CCN(Cc4ccc5c(c4)c4ccccc4n5CC)CC3)ccc21,0,8,0,0
COc1ccccc1OCCN1CCN(c2ccccc2)CC1,0,-1,0,14
O=[N+]([O-])c1cccc(NC(c2ccco2)c2ccc3cccnc3c2O)c1 (stereo not drawn),-2,82*,2,75*
FC(F)(F)Oc1cccc(-c2nccc(NCc3cccc(C(F)(F)F)c3)n2)c1,0,-8,0,50*
COc1ccc(C(=O)N/N=C/c2cc(Cl)cc(Br)c2O)cc1,0,26,-1,33*
Cc1ccc(/C=C2\SC(=S)N(NC(=O)c3ccc(O)cc3)C2=O)o1,0,54*,-2,6
Cc1ccc(C(=O)NC(Cc2c[nH]c3ccccc23)C(=O)O)cc1 (stereo not drawn),0,-2,-1,-4
CN(C)c1ccc(C(CNC(=O)Cc2ccc(F)cc2)N2CCN(c3ccccc3)CC2)cc1 (stereo not drawn),0,72*,1,-1

# From PubChem
